PglD inh: blocks C. jejuni PglD acetyltransferase activity; inhibition, % at 12.5 µM; purified PglD enzyme, DTNB colorimetric CoA detection; actives 0.098% (n = 360,000); in the data active means inhibition above about 16%, passing the limit was not always enough
FGF22 binding: shifts melting point of recombinant human FGF22. recombinant FGF22 thermal shift, SYPRO orange fluorescence; percent of sucrose octasulfate shift, DMSO zero. activity (Tm shift, normalised), % at 9.99 µM. actives 1.5% (n = 340,000). AID 651658;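 active means mean Tm shift, scaled 0 neutral to 100 positive control, at about 1.3% or above, every replicate too, limit read from the data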
CDK5 p35 inh: inhibitors of human CDK5/p35 kinase. actives 0.01% (n = 330,000). Recombinant CDK5/p35, ADP-Glo luminescence, 60 min. inhibition, % at 10 µM. AID 488839;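 active means highest replicate inhibition of at least 50% and at least 75% of replicates reaching 50%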;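 further: plate controls were DMSO neutral control for no effect and GW8510 at 10 µM for full effect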
Target sequence (Q00535 whole entry, looked up): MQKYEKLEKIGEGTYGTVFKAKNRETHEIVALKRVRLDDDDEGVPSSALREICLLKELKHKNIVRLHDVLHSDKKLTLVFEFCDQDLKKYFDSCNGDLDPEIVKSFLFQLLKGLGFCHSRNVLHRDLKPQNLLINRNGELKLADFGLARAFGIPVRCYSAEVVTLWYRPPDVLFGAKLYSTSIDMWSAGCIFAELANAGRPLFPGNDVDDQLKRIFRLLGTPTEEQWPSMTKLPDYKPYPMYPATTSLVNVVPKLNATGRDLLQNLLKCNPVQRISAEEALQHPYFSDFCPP
Target sequence (Q15078 whole entry, looked up): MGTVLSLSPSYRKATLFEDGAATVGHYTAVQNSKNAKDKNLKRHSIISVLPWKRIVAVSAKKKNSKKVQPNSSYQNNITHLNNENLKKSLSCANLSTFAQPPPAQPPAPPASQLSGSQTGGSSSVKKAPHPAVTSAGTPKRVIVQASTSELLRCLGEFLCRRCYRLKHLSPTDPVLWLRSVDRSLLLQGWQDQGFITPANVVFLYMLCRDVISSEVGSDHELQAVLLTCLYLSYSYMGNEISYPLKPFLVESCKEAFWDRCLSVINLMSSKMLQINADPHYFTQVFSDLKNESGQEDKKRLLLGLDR
dFosB activator: enhances mouse delta FosB homodimer DNA binding; activation, % at 25 µM; actives 0.99% (n = 340,000); P13346; purified delta FosB, TAMRA-CDK5 oligo fluorescence polarization; percent of positive-control signal above neutral wells;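 active means mean activation above about 17%, with every replicate also reaching it, limit read from the data, passing the limit was not always enough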
PvdQ inh: P. aeruginosa PvdQ acylase inhibition. actives 0.063% (n = 340,000). purified PvdQ acylase, fluorescence plate reader. inhibition, % at 10 µM; in the data active means inhibition above about 30%, passing the limit was not always enough;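 further: 0% = vehicle neutral wells and 100% = reference inhibitor wells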
SIRT5 inh: sirtuin-5 (human) deacylase inhibition; Q9NXA8; Purified SirT5, succinyl-peptide AMC, trypsin-coupled fluorescence; inhibition, % at 15 µM; actives 1.1% (n = 330,000); in the data active means inhibition above about 15%
An asterisk follows results filed as active; x = no result shown. Rows were chosen to be rich in hits. Some 2.8% of all compounds tested hit in one or more screens of this group.

SMILES | PglD inh | FGF22 binding | CDK5 p35 inh | dFosB activator | PvdQ inh | SIRT5 inh
O=C(CCCn1c(=S)[nH]c2ccsc2c1=O)NCc1ccco1 | -0.2 | x | -2.5 | -7.2 | -8.3 | x
Cc1nnc(SCC(=O)N2CC(=O)Nc3ccccc32)s1 | x | 0.2 | -0.1 | -6.1 | -8.0 | -3.2
C[C@H]1CN([C@@H](C)CO)S(=O)(=O)c2ccc(C#CC(C)(C)O)cc2O[C@@H]1CN(C)Cc1ccc(-c2ccccc2)cc1 | 0.1 | -0.9 | x | x | x | 19.6*
Cc1ccc(S(=O)(=O)N(C)C[C@@H]2Oc3ccc(NC(=O)CCN4CCOCC4)cc3C(=O)N([C@H](C)CO)C[C@H]2C)cc1 | 1.0 | 0.0 | x | x | x | x
N#C/C(=C/c1ccccc1)C(=O)NCc1ccccc1 | 8.9 | 43.5* | -1.2 | -16.6 | 7.8 | 1.2
CCNC(=O)C[C@H]1CC[C@@H]2[C@H](COC[C@H](O)CN2C(=O)Nc2ccc(C(F)(F)F)cc2)O1 | 2.1 | x | x | x | x | 7.6
O=C([C@@H]1[C@@H](CO)[C@@H]2Cn3c(ccc(-c4ccc(F)cc4)c3=O)[C@@H]2N1Cc1cocn1)N1CCCCC1 | 0.8 | 0.0 | x | x | x | -5.0
O=C(O)CCC(=O)N1CCCC1 | x | 42.9* | -1.9 | 3.6 | -7.2 | -1.0
COc1ccc(-n2nnc3c(=O)n(CC(=O)N4CCCCC4)cnc32)cc1 | 2.3 | -0.1 | 3.0 | -3.4 | 5.4 | 15.4*
CCCNC(=O)C[C@@H]1CC[C@@H]2[C@H](COC[C@@H](O)CN2C(=O)C2CCOCC2)O1 | -1.0 | x | x | x | x | 16.4*
CC(C)N1CCc2c(sc(NC(=O)c3ccc4ccccc4c3)c2C(N)=O)C1 | -2.3 | 0.1 | 1.5 | -33.3 | -2.5 | -1.3
COC(=O)[C@]1(Cc2ccccc2)N[C@H](CN(C)C(=O)Nc2ccc(F)cc2)[C@@H]2C(=O)N(C)C(=O)[C@@H]21 | -5.4 | 0.0 | 8.7 | 4.1 | 0.7 | -2.1
C[C@@H]1CCCCO[C@H](CN(C)S(=O)(=O)c2ccc(Cl)cc2)[C@H](C)CN([C@@H](C)CO)C(=O)c2cc(NS(=O)(=O)c3ccccc3)ccc2O1 | x | -0.3 | x | x | x | 15.5*
Cc1ccc(S(=O)(=O)N[C@H]2CC[C@H](CC(=O)N3CCN(c4ccccc4)CC3)O[C@H]2CO)cc1 | 3.2 | -0.2 | x | x | x | -4.1
CCN(CCN(C)C)C(=O)c1ccc2c(c1NCCO)C(=O)c1ccccc1C2=O | x | 0.2 | 2.9 | 19.9* | -7.9 | -2.4
Cc1noc(C)c1S(=O)(=O)Nc1ccc2c(c1)CC(=O)N([C@H](C)CO)C[C@@H](C)[C@@H](CN(C)Cc1ccc(C(=O)Nc3ccccc3N)cc1)O2 | x | -0.4 | x | x | x | 2.9
CC(C)NC(=O)Nc1ccc2c(c1)C(=O)N(C)[C@@H]1CC[C@H](CC(=O)NCC(F)(F)F)O[C@@H]1CO2 | 3.4 | 0.0 | x | x | x | x
COCCNS(=O)(=O)c1ccc2c3c(cccc13)C(=O)N2C | x | 43.5* | 0.8 | -4.9 | -10.2 | -8.1
CN(CC(=O)Nc1ccc(F)cc1)C(=O)CSc1nc2ncc(Cl)cc2[nH]1 | x | 43.0* | 0.4 | -7.4 | -21.1 | 1.1
O=C(Nc1ccccc1)N[C@H]1CC[C@@H](CCn2cc(-c3ccccc3F)nn2)O[C@H]1CO | x | x | x | x | x | -4.7
Cc1cc(/C=N/Nc2ccc([N+](=O)[O-])cn2)c(C)n1-c1ccc(C(=O)O)cc1 | x | -0.3 | -0.4 | -5.4 | 5.1 | 31.8*
CCC(=O)Nc1cc(C(=O)O)ccc1Sc1ccc(Cl)cc1 | 3.9 | 44.0* | 0.5 | -7.3 | 2.7 | -3.4
Cc1ccc(NS(=O)(=O)c2ccc(NC(=O)c3ccc(-c4ccccc4)cc3)cc2)c(C)c1 | -0.6 | x | 2.2 | 54.4* | -15.4 | x
C[C@@H]1CN([C@@H](C)CO)C(=O)c2cc(NS(=O)(=O)c3ccccc3)ccc2O[C@@H](C)CCCCO[C@@H]1CN(C)S(=O)(=O)c1ccc(F)cc1 | 2.2 | -0.2 | x | x | x | 22.3*
COc1ccc(NC(=O)N(C)C[C@H]2OCCCC[C@H](C)Oc3ccc(NC(=O)Nc4ccc(F)cc4)cc3C(=O)N([C@@H](C)CO)C[C@@H]2C)cc1 | -2.4 | -0.4 | x | x | x | -2.2
SMILES | PglD inh | FGF22 binding | CDK5 p35 inh | dFosB activator | PvdQ inh | SIRT5 inh
CCCC#Cc1ccc([C@H]2[C@H](CO)N3C(=O)CN(S(=O)(=O)Cc4ccccc4)C[C@@H]23)cc1 | x | x | x | x | x | -1.4
CC1C=NC(S(=O)(=O)N2CC[C@H]3[C@@H](CO)N(C)c4ccc(C5=CCCCC5)cc4[C@H]32)=N1 (some centres not stated) | 2.7 | -0.6 | x | x | x | 3.6
COc1cc(OC)cc(C(=O)NCC(=O)OCC(=O)N2c3ccccc3NC(=O)C2(C)C)c1 | x | 43.9* | 0.3 | -5.2 | 12.7 | 0.8
Cc1ccc(S(=O)(=O)N2CCC(=O)N([C@H](COCc3cccc(Cl)c3)Cc3ccccc3)CC2)cc1 | x | -0.3 | x | x | x | 39.9*
Cc1cccn2c(=O)c3cc(C(=O)NCC4CCCO4)c(=N)n(C4CCCC4)c3nc12 (configuration not stated) | -1.7 | 42.1 | -0.2 | -4.6 | -47.0 | 81.1*
O=C(NCC(c1ccco1)N1CCN(c2ccccc2F)CC1)C1CCCCC1 (configuration not stated) | 4.0 | 0.2 | -1.8 | -9.7 | -5.7 | 19.6*
COc1ccc(S(=O)(=O)Nc2ccc3c(c2)C(=O)N([C@@H](C)CO)C[C@@H](C)[C@@H](CN(C)C(=O)Nc2cccc4ccccc24)OCCCC[C@H](C)O3)cc1 | 0.9 | -0.5 | x | x | x | x
COc1ccccc1C1CC(=O)Oc2cc(C)c(Cl)c(C)c21 (configuration not stated) | 0.9 | 0.0 | -2.3 | 4.7 | -10.3 | -0.4
Cc1ccccc1N1CC(C(=O)N2CCc3ccccc32)CC1=O (configuration not stated) | 0.4 | -0.2 | 0.2 | -6.9 | -11.8 | -2.7
CCOC(=O)C(Cc1nc(OCc2ccccc2)cc(OCc2ccccc2)n1)=NO | 0.7 | -0.2 | -3.2 | -14.6 | -24.1 | 2.0
CCCCN1C(=O)C(CC(=O)NCc2ccco2)CC(C(=O)N(C)C)=C1C (configuration not stated) | -1.7 | 0.1 | x | x | x | 2.7
CCCNC(=O)C[C@@H]1C[C@H]2c3cc(NC(=O)NC4CCCC4)ccc3O[C@H]2[C@H](CO)O1 | 0.9 | -0.1 | x | x | x | -4.1
O=C1S/C(=C/c2ccc(N3CCOCC3)o2)C(=O)N1Cc1ccc(F)cc1 | -2.7 | x | -0.3 | -3.9 | 10.7 | x
Cc1noc(C)c1NC(=O)N(C)C[C@H]1OCCCC[C@@H](C)Oc2ccc(NC(=O)Nc3ccc(C(F)(F)F)cc3)cc2C(=O)N([C@H](C)CO)C[C@@H]1C | 3.4 | -0.9 | x | x | x | 17.3*
O=C(CN1CCCC1)N1c2ccccc2C=Cc2ccccc21 | x | 43.3* | 0.8 | -6.9 | -13.5 | -8.6
C[C@H](CO)N1C[C@H](C)[C@H](CN(C)C(=O)Nc2ccc(F)cc2)Oc2ccc(NC(=O)Nc3cccc4ccccc34)cc2CC1=O | -0.9 | 0.0 | x | x | x | 9.3
O=C(Nc1ccc2c(c1)OCO2)c1cc2ncc(Br)cn2n1 | -4.9 | x | -2.9 | 27.6* | -5.6 | x
CC(C)OCCCn1c(SCC(=O)N2CCc3ccccc32)nc2ccccc2c1=O | x | 0.0 | -0.4 | -8.1 | -3.4 | 20.6*
CN(Cc1ccc2nonc2c1)Cc1nc(CC2CC2)no1 | x | 42.9* | 3.2 | 2.2 | 6.2 | 0.4
Cc1cccc(-c2noc(CN(C)C(=O)c3ccco3)n2)c1 | -7.3 | 42.3 | 0.5 | -10.9 | -14.0 | 51.9*
CC1CN(C(=O)c2ccccc2Nc2ccc(SC(F)F)cc2)CC(C)O1 (configuration not stated) | x | 43.9* | 1.5 | -8.5 | -13.4 | 0.9
CCOC(=O)C1=C(CN2CCOCC2)NC(=O)NC1c1cccc([N+](=O)[O-])c1 (configuration not stated) | 5.3 | 0.2 | -1.5 | -0.2 | -7.4 | 16.1*
